# Measurements published in ChEMBL document CHEMBL4513135, “CO-ADD screening of IQOG CSIS (Spain) compounds”.
# Potency and affinity values are given separately.
# What was measured:
# [1] = test system: Klebsiella pneumoniae; conditions: Concentration 32 ug.mL-1; ASSAY_TEST Inhibition of Bacterial Growth; detection method Absorption (OD600); MEDIA CAMHB; plate type 384well; NBS; CORNING #3640; time 18 hr
# [2] = test system: Candida albicans; conditions: 32 ug/mL
# [3] = test system: Cryptococcus neoformans; conditions: Concentration 32 ug.mL-1; ASSAY_TEST Inhibition of Fungal Growth; detection method Resazurin; Absorption (OD600-OD570); plate type 384well; NBS; CORNING #3640
SMILES,Inhibition [1] [%],Inhibition [2] [%],Inhibition [3] [%]
COc1ccc2c(c1)cc(CN(C)Cc1cn(Cc3ccccc3)nn1)n2C,5.47,2.23,-55.57
COc1nc(N)c(C#N)cc1C#N,5.43,3.36,-30.91
O=Cc1ccc(OCCO[N+](=O)[O-])cc1,8.5,5.46,-2.32
Cn1c(C(=O)O)cc2cc(OCCCC3CCN(Cc4ccccc4)CC3)ccc21,12.92,6.79,-100.02
C#CCNc1nc(NC2CCN(Cc3ccccc3)CC2)c(C#N)cc1C#N.Cl,-9.27,1.54,-92.81
Cc1ccc(CNNC(=O)c2cc3ccccc3n2C)cc1,-14.45,1.69,-0.2
O=C1OC(c2ccc([N+](=O)[O-])cc2)=NC1=Cc1ccccc1,6.09,1.83,-5.52
N#CC1=C(N)Oc2c(ccc3ccccc23)C1c1ccccc1 (centres undefined),10.23,1.97,-37.74
Cn1c(C(=O)O)cc2ccccc21,18.05,24.1,5.37
N#CC1(Br)C(=NBr)Oc2ccc3ccccc3c2C1c1ccc([N+](=O)[O-])cc1 (centres undefined),-0.48,2.19,-71.87
COc1ccccc1-c1c(C#N)c(=O)oc2c1ccc1ccccc12,11.02,9.28,-7.79
C=C1CN(C)c2c(C#N)cc(C#N)c(=S)n21,3.88,4.91,-13.76
Cc1ccc(-c2c(C#N)c(N)nc3c2S(=O)(=O)OC3(C)C)cc1,10.18,1.92,-1.83
COc1ccc(/C=C2/N=C(c3ccccc3)OC2=O)cc1OC,-24.56,-0.31,-8.84
CCOC(=O)c1c(C)nc(N)c(C#N)c1-c1cccs1,-1.63,2.63,-31.89
CN(C)c1nc(N)c(C#N)c(-c2ccccc2)c1C#N,-2.21,0.74,-0.79
N#Cc1cc(C#N)c(N2CCCC2)nc1N1CCCC1,22.43,-0.31,-5.24
O=C(Cc1c[nH]c2ccccc12)NN=C1CCCCCC1,-21.31,1.07,-2.54
CCOC(=O)C1=C(C)Oc2nc3c(c(N)c2C1c1nccn1C)CCC3 (centres undefined),4.43,-1.64,-84.25
N#C[C@]1(Br)C(=N)Oc2ccc3ccccc3c2[C@@H]1c1ccc([N+](=O)[O-])cc1,5.78,6.21,-3.1
C=CCNc1[nH]c2ccc(O)cc2c1C#N,7.13,2.34,-48.34
COc1nc2nc3c(c(N)c2cc1C#N)CCCC3,13.26,2.72,-84.27

SMILES,Inhibition [1] [%],Inhibition [2] [%],Inhibition [3] [%]
C=C=CCN(C)Cc1cc2ccccc2n1C.O=C(O)C(=O)O,9.39,1.88,-29.39
N#Cc1c(N)nc(N2CCC(Cc3ccccc3)CC2)c(C#N)c1-c1ccccc1,7.85,1.84,-30
Cc1ccc(C2c3ccc4ccccc4c3Oc3nc4c(c(N)c32)CCCC4)cc1 (centres undefined),-8.56,2.81,5.66
COc1nc(NC(C)=O)c(C#N)c(-c2ccccc2)c1C#N,12.51,2.3,-37.64
CN(C)c1nc2nc3c(c(N)c2c(-c2ccccc2)c1C#N)CCCC3,5.15,1.47,-62.72
Cc1ccc(CNNC(N)=O)cc1.Cl,11.02,-0.27,-5.64
N#Cc1c(NC2CCC(Cc3ccccc3)CC2)nc(NC2CCN(Cc3ccccc3)CC2)c(C#N)c1-c1ccccc1 (centres undefined),-7.01,2.46,-20.4
O=C(Cc1cccc2ccccc12)N/N=C/c1c[nH]c2ccccc12,10.96,1.2,-4.19
COc1ccc(-c2cc(-c3cc4ccccc4nc3Cl)cc(=O)[nH]2)cc1,10.14,-0.7,-53.36
C#CCN1CCc2nc3nc(NC4CCN(Cc5ccccc5)CC4)c(C#N)cc3c(N)c2C1,10.49,5.66,-17.48
CC(=NNC(N)=O)c1c[nH]c2ccccc12,10.53,5.46,-5.64
N#Cc1cc(C#N)c(N2CCCCC2)nc1Cl,12.8,0.28,-0.7
COc1ccc(C2C(C#N)=C(N)Oc3c2ccc2ccccc32)cc1 (centres undefined),9.52,1.55,-40.73
C#CCN(C)c1nc(OC)c(C#N)cc1C#N,1.2,2.65,-43.21
CC(C)CC(C)NNC(=O)c1cc2ccccc2[nH]1 (centres undefined),-2.7,-0.37,-6.14
CCOC(=O)C1=C(C)OC(N)=C(C#N)C1c1ccc(F)cc1 (centres undefined),13.44,1.48,-57.32
COc1ccc2cc(C3C4=C(CC(C)(C)CC4=O)Oc4nc5c(c(N)c43)CCC5)c(Cl)nc2c1 (centres undefined),7.42,10.1,-1.53
N#Cc1cc2c(N)c3c(nc2nc1N1CCCCC1)CCCC3,18.01,1.35,-98.63
Cl.N#Cc1c(N)nc(NCCO)c(C#N)c1-c1ccccc1,7.62,1.4,-7.17
C#CCN1CCc2nc3nc(N(C)C)c(C#N)cc3c(N)c2C1,15.18,3.18,-99.98
N#C/C(=C\c1ccccc1Cl)C(=O)c1ccccc1,13.98,10.6,-6.26
